High-throughput results as filed in PubChem BioAssay.
Pf growth 96h: Primary qHTS for delayed death inhibitors of the malarial parasite plastid, 96 hour incubation. P. falciparum luciferase reporter growth, 96 h. Potency, µM (titrated, usually from 28.7 µM), inactives show at the top dose activity change, negative = inhibition, usual class: inhibitors. hit rate 6.9% among 320,000; active means well fitted inhibition curve with a large enough effect; inconclusive means small, poorly fitted or top-dose-only effect, or another doubt; inactive means no such curve, though single readings can be large or run the other way; further: potency means the concentration at half of the fitted maximal effect; on the % scale 0 is the no-effect control and ±100 the full control effect
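Delayed-death screen, second-generation endpoint: infected erythrocytes, 2% hematocrit, 0.05% parasitemia final; 96 hours at 37 C, 5% CO2; luciferase detection reagent; luminescence decrease equals reduced growth.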
CHX counter: Cycloheximide Counterscreen for Small Molecule Inhibitors of Shiga Toxin | cell reporter, cycloheximide protein synthesis inhibition counterscreen | max response, % | hit rate 12% among 300,000 | AID 2314, 2010; in the data active means max response mostly above about 13%, no sharp cut-off; inactive means mostly below about 14%; further: read at 38.3 µM for the half of the compounds with a filed dose; 0% is about no effect
SARS PLpro yeast: qHTS of Yeast-based Assay for SARS-CoV PLP; S. cerevisiae expressing SARS-CoV PLpro, growth rescue; Potency, µM (top dose mostly 32.9 µM), for the others: at the top dose activity, positive = growth rescue, hits mostly activators; hit rate 0.19% among 330,000; further: potency means the concentration at half of the fitted maximal effect; 0% is about no effect; nearly all actives have a fitted effect of over 55% in size
Pf growth 48h: Primary qHTS for delayed death inhibitors of the malarial parasite plastid, 48 hour incubation | Potency, µM (titrated, usually from 28.7 µM), inactives show top-dose activity change, negative = inhibition, actives largely listed as inhibitors | P. falciparum luciferase growth in erythrocytes, 48 h | hit rate 5.9% among 310,000; active means well fitted inhibition curve with a large enough effect; inconclusive means small, poorly fitted or top-dose-only effect, or another doubt; inactive means no such curve, though single readings can be large or run the other way; further: potency means the concentration at half of the fitted maximal effect; on the % scale 0 is the no-effect control and ±100 the full control effect
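Parasite viability was followed by luminescence of a genomically integrated firefly luciferase. Cultures held 0.1% parasitemia at 2% hematocrit (final), incubated under 5% CO2 at 37 C.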
NS1 inh: qHTS Assay for Inhibitors of Influenza NS1 Protein Function; hit rate 0.4% among 270,000; AID 2326, 2010; Potency, µM (series often up to 46.1 µM), without a hit: at the highest dose activity, positive = more growth; further: potency means the concentration at half of the fitted maximal effect; actives are rising curves; nearly all actives have a fitted effect of over 50% in size
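Recovery from NS1-induced slow growth read by OD600 in budding yeast switched to galactose assay medium (pH 6.0, -URA) at 1:100 dilution. Compound 23 nl per well; the matching strain lacking NS1 serves as control.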
Shiga toxin inh: A qHTS for Small Molecule Inhibitors of Shiga Toxin. inhibition, % at 38.7 µM. Vero cells, Shiga toxin protein synthesis inhibition reporter. hit rate 9.2% among 290,000. AID 2315, 2010; in the data active means inhibition mostly above about 28%, no sharp cut-off; inactive means mostly below about 43%; further: 0% is about no effect
The depositor's hits bear a star; ? = inconclusive; . = not tested or not shown; ! = a repeat was not active; [ ] = dose if it differs, or a comment. Hits are enriched below; roughly 21% of the tested compounds scored in any of these assays. Unless noted, the call rests on the fitted dose curve.

SMILES | Pf growth 96h | CHX counter | SARS PLpro yeast | Pf growth 48h | NS1 inh | Shiga toxin inh
CCNC(=S)NNC(=O)c1ccoc1C | ? | -3 | 6% | 5% | 7% | -5
COc1cc(/C=C/C(=O)O)ccc1OS(=O)(=O)c1c(C)c(C)cc(C)c1C | -71% | . | 6% | 10µM* | . | .
C[C@H](CO)N1C[C@H](C)[C@@H](CN(C)S(=O)(=O)c2ccccc2)Oc2ccc(NC(=O)CCC(F)(F)F)cc2C1=O | . | . | 9% | . | . | .
C=CCOc1ccc(/C=C(\C#N)C(=O)Nc2ccccn2)cc1OC | 0% | -7 | -2% | 23% | -2% | -11
COC(=O)C1=C(C)N=c2s/c(=C/c3cccs3)c(=O)n2C1c1cccs1 (configuration not stated) | 44% | -5 | 2% | ? | 10% | -16
CC1CCN(C(=S)c2cn(Cc3ccccc3F)c3ccccc23)CC1 | 13µM* | 8 | 10% | 7.4µM* | -10% | 16
CC(=O)Nc1ccc2oc(-c3ccccc3Br)nc2c1 | 1% | 71* | -34% | . | -147% | 93*
CC(c1ccco1)N(C(=O)c1ccccc1F)c1ccccn1 (configuration not stated) | 16% | 9 | -1% | 0% | 1% | 21
COCCN(Cc1ccccc1)C(=O)c1ccc(C(=O)c2ccccc2)cc1 | ? | . | 0% | ? | . | .
Cn1ncc([N+](=O)[O-])c1C(=O)Nc1ccc(-c2ccccc2)cc1 | -4% | 13* | 6% | -10% | 10% | .
CC(C)c1onc(C(=O)NCc2ccccc2)c1[N+](=O)[O-] | -4% | 23* | -1% | ? | -3% | 41*
C[C@]12CC[C@@H](O)CC1=CCC1C2CC[C@]2(C)C(=O)[C@H](F)CC12 (some centres not stated) | . | . | -4% | . | . | .
CCN1C(=O)c2cccc3c(S(=O)(=O)N4CCC(C)CC4)ccc1c23 | ? | . | -7% | ? | . | .
COc1ccc(OCCSc2nc(N)cc(N)n2)cc1 | 255% | 49* | -12% | . | 9% | 101*
O=C(Cn1cc(S(=O)(=O)Cc2ccc([N+](=O)[O-])cc2)c2ccccc21)N1CCOCC1 | ? | -2 | -3% | 47% | 15% | -5
FC(F)(F)c1cnc(Sc2nnc(-c3cccs3)n2CC2CCCO2)c(Cl)c1 (configuration not stated) | . | 6 | ? | 7.4µM* | 7% | 18
Cc1ccccc1NC(=O)CN(C)S(=O)(=O)c1cccc2cccnc12 | -1% | 1 | 3% | . | -5% | -9
Cc1ccc(S(=O)(=O)N2CCOCC2)cc1C(=O)Nc1nc(-c2cccnc2)cs1 | -9% | 1 | -4% | 9.3µM* | -12% | -11
COc1ccccc1/C=C/C(=O)NCc1ccccn1 | 14% | 10 | -1% | 13% | -2% | 16
Cn1c(=O)c(=O)n(C)c2cc(S(=O)(=O)CCC(=O)Nc3ccc(C(F)(F)F)cc3)ccc21 | 20% | -1 | 1% | ? | 8% | -3
Cc1ccc(N2C(=O)NC(=O)/C(=C/C=C/c3ccco3)C2=O)cc1 | 0% | 24* | -14% | 7% | 4% | 26*
COc1cc(C(=O)Nc2ccc3c(c2)N(C(=O)CCN(C)C)c2ccccc2CC3)cc(OC)c1OC | 9.3µM* | -4 | 0% | 10µM* | -2% | -6
O=C(Nc1cccnc1)C1(c2ccc(Cl)cc2)CCCC1 | ? | -8 | 3% | . | -3% | -47
COCCCn1nnnc1SCC(=O)Nc1ccc2c(c1)OCCO2 | 13µM* | 9 | 0% | 33% | 3% | 16
COc1cccc(OCc2nnc(SCC(=O)OC3CCCCC3)n2C)c1 | 17% | -4 | -1% | ? | -55% | -16
SMILES | Pf growth 96h | CHX counter | SARS PLpro yeast | Pf growth 48h | NS1 inh | Shiga toxin inh
Cc1nccn1S(=O)(=O)c1ccc(Br)cc1Br | 13µM* | -3 | -9% | 1.9µM* | -7% | -1
COc1cccc(C2=NOC(C(=O)NCc3ccco3)C2)c1 (configuration not stated) | ? | 23 | 3% | -6% | -10% | 21
O=C(CCC1CCCCC1)NCCN1C2=NC[C@H](Cc3ccccc3)N2C[C@H]1Cc1ccc(O)cc1 | 4.7µM* | 2 | 1% | ? | 9% | 2
Cc1ccc(C(=O)Cn2nnc3ccccc32)cc1[N+](=O)[O-] | 295% | 28* | 0% | 95% | -2% | 94*
COc1ccc(/C=C2\SC(c3ccc(C)cc3)=NC2=O)cc1OC | ? | 9 | 3% | ? | 25% | 3
O=C(NNC(=O)c1ccc(NC(=O)c2ccccc2)cc1)c1ccccc1 | ? | -1 | -1% | 26% | . | -11
Cc1ccc(C)c(NC(=O)/C(C#N)=C/c2ccc[nH]2)c1 | 0% | 33* | -3% | 7% | -14% | 11
CSc1ccc(CNC(=O)Cn2nc(C)c3c(C)n(-c4ccc(C)cc4)nc3c2=O)cc1 | 2.6µM* | 1 | -2% | 32% | -9% | 8
O=C(/C=C/c1c(Cl)nc2ccccn12)Nc1ccc(F)cc1 | ? | 15* | -2% | ? | . | 12
CCOC(=O)COc1c(-c2ccc(OC)cc2)oc2ccccc2c1=O | -6% | -3 | -6% | 35% | -9% | 8
O=C(NCCO)c1ccc2c3n(nc2c1)-c1ccccc1CO3 | 238% | 39* | -3% | 3% | 1% | 44*
C=CCn1c(O)c(C(C)=Nc2ccc(C(=O)OCC)cc2)c(=O)[nH]c1=O | . | 7 | -1% | -4% | -85% | 43
CON(C)C(=O)Nc1ccc(Br)c(Cl)c1 | . | 27* | . | . | . | 54*
COc1ccc(OCCOC(=O)c2[nH]c(C)c(C(C)=O)c2C)cc1 | 13% | 27* | -1% | -21% | . | 30
C=CCN1CC(c2nc3ccccc3n2Cc2cccc3ccccc23)CC1=O (configuration not stated) | 12µM* | -5 | -2% | ? | -70% | -21
CCO[C@H]1OC(C(=O)N2CCN(Cc3ccccc3)CC2)=C[C@@H](c2ccccc2)[C@@H]1CCCO | ? | -3 | 0% | ? | -4% | -16
CCOc1ccccc1N(CC(=O)Nc1ccccc1F)S(=O)(=O)c1ccccc1 | ? | 2 | -3% | 10µM* | -3% | -4
COc1ccc(CNc2ccc3c(c2)CCC3)cc1Br | 7.4µM* | 41* | -1% | 56% | 6% | 70*
O=C(NN1CCOCC1)C12CC3CC(CC(C3)C1)C2 | 4% | -2 | 7% | -1% | 4% | -20
Cc1ccccc1/C=N/NC(=O)c1sccc1C | 294% | 38* | 9% | 306% | -3% | 66*
CCN(CC)C(=S)SCC(=O)Nc1nc(=O)c2ccccc2s1 | 55% | 18* | 8% | 33% | 13% | 22
CCC(=O)[C@@]1(C)[C@H](C)C[C@H]2[C@@H]3CCC4=CC(=O)C=C[C@]4(C)[C@H]3[C@@H](O)C[C@@]21C | 5% | . | . | 2.3µM* | . | .
Cc1cc2c(cc1S(=O)(=O)CCC(=O)NCCc1ccccc1)OCC(=O)N2 | 8.3µM* | -1 | 2% | -11% | -8% | 2
CC(C)c1ccc(/C=N/NC(=O)c2cc(-c3cccc([N+](=O)[O-])c3)n[nH]2)cc1 | ? | -1 | 0% | ? | 2% | 24
